# According to the supplement of paper PMC10849652:
# Of roughly 8,800 targets only a part is listed; those with a hit were picked by preference. About 0.5% of all pairs of compound and target were hits. A number with no mark means an inactive call.
# Key:
# Test in all cases: log2 fold change, soluble protein after heating vs DMSO (PISA); higher = thermal stabilisation; K562 lysate, 10 uM; active = over 0.2 and 3.5 SD of the protein, either way, in both replicates (recomputed)
# alvocidib = compound: CN1CC[C@H](c2c(O)cc(O)c3c(=O)cc(-c4ccccc4Cl)oc23)[C@H](O)C1 [alvocidib]
# How it was run: (§1)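 Log-two fold change in thermal stability relative to solvent controls is reported from duplicates. For each sample, crude K562 extract from dounce-homogenised pellets in PBS pH 7.4 with 1 mM MgCl2, at 1 mg/mL protein, was treated with 10 μM compound for 30 min. Aliquots heated for 3 min across 48°C-58°C were pooled, brought to 0.5% NP-40 at 4°C and cleared at 21,000xg for 90 min. The supernatant was quantified by TMTpro 16plex LC-MS/MS with channel sums equalised.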
# Tubastatin A = compound: CN1CCc2c(c3ccccc3n2Cc2ccc(C(=O)NO)cc2)C1 [Tubastatin A]
# How it was run: as §1
# [1] = compound: CNC(=O)C1=CC=CC=C1NC2=NC(=NC=C2Cl)NC3=C(C=C(C=C3)N4CCOCC4)OC
# How it was run: as §1
# defactinib = compound: CNC(=O)c1ccc(Nc2ncc(C(F)(F)F)c(NCc3nccnc3N(C)S(C)(=O)=O)n2)cc1 [defactinib]
# How it was run: as §1
# [2] = compound: CNc1nc(-c2ccc3c(N)n[nH]c3c2)cc(N2C[C@@H](C(=O)NC3CCCCC3)CC[C@H]2C)n1
# How it was run: as §1
# encorafenib = compound: COC(=O)N[C@@H](C)CNc1nccc(-c2cn(C(C)C)nc2-c2cc(Cl)cc(NS(C)(=O)=O)c2F)n1 [encorafenib]
# How it was run: as §1
# [3] = compound: COC(=O)[C@H](CCSC)NC(=O)C1=C(C=C(C=C1)NC[C@H](CS)N)C2=CC=CC=C2
# How it was run: as §1
# alisertib = compound: COc1cc(Nc2ncc3c(n2)-c2ccc(Cl)cc2C(c2c(F)cccc2OC)=NC3)ccc1C(=O)O [alisertib]
# How it was run: as §1
# [4] = compound: COc1cc2nc(-c3cc(F)ccc3O)nc(N[C@@H]3CNC[C@H]3C(C)(C)O)c2cc1OC
# How it was run: as §1
# gefitinib = compound: COc1cc2ncnc(Nc3ccc(F)c(Cl)c3)c2cc1OCCCN1CCOCC1 [gefitinib]
# How it was run: as §1
# lapatinib = compound: CS(=O)(=O)CCNCc1ccc(-c2ccc3ncnc(Nc4ccc(OCc5cccc(F)c5)c(Cl)c4)c3c2)o1 [lapatinib]
# How it was run: as §1
# pictilisib = compound: CS(=O)(=O)N1CCN(Cc2cc3nc(-c4cccc5[nH]ncc45)nc(N4CCOCC4)c3s2)CC1 [pictilisib]
# How it was run: as §1
# crizotinib = compound: C[C@@H](Oc1cc(-c2cnn(C3CCNCC3)c2)cnc1N)c1c(Cl)ccc(F)c1Cl [crizotinib]
# How it was run: as §1
# [5] = compound: C[C@H](C1=CC=C(C=C1)C(=O)NC2=C3C=CNC3=NC=C2)N
# How it was run: as §1
# duvelisib = compound: C[C@H](Nc1ncnc2nc[nH]c12)c1cc2cccc(Cl)c2c(=O)n1-c1ccccc1 [duvelisib]
# How it was run: as §1
# gandotinib = compound: Cc1cc(Nc2cc(CN3CCOCC3)c3nc(C)c(Cc4ccc(Cl)cc4F)n3n2)n[nH]1 [gandotinib]
# How it was run: as §1
# tozasertib = compound: Cc1cc(Nc2cc(N3CCN(C)CC3)nc(Sc3ccc(NC(=O)C4CC4)cc3)n2)n[nH]1 [tozasertib]
# How it was run: as §1
# doramapimod = compound: Cc1ccc(-n2nc(C(C)(C)C)cc2NC(=O)Nc2ccc(OCCN3CCOCC3)c3ccccc23)cc1 [doramapimod]
# How it was run: as §1
# bafetinib = compound: Cc1ccc(NC(=O)c2ccc(CN3CC[C@H](N(C)C)C3)c(C(F)(F)F)c2)cc1Nc1nccc(-c2cncnc2)n1 [bafetinib]
# How it was run: as §1
# [6] = compound: Cc1cccc(CC(=O)N2CCc3c2ccc(-c2cn(C)c4ncnc(N)c24)c3F)n1
# How it was run: as §1
# Chain of UniProt Q8TCG2 (Q8TCG2 whole entry, looked up): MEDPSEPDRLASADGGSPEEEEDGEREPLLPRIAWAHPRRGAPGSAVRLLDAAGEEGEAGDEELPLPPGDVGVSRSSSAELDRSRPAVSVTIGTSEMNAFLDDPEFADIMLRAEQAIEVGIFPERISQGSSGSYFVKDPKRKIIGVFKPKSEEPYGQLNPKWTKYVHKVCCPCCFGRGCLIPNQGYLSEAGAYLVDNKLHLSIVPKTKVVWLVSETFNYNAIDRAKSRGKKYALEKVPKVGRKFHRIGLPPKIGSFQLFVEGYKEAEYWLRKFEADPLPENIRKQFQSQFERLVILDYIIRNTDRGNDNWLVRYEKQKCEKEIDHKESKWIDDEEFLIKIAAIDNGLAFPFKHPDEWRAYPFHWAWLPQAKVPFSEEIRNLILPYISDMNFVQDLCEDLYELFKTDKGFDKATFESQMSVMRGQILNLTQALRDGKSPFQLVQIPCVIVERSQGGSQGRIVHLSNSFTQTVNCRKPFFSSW
# Chain of UniProt P28340 (P28340 whole entry, looked up): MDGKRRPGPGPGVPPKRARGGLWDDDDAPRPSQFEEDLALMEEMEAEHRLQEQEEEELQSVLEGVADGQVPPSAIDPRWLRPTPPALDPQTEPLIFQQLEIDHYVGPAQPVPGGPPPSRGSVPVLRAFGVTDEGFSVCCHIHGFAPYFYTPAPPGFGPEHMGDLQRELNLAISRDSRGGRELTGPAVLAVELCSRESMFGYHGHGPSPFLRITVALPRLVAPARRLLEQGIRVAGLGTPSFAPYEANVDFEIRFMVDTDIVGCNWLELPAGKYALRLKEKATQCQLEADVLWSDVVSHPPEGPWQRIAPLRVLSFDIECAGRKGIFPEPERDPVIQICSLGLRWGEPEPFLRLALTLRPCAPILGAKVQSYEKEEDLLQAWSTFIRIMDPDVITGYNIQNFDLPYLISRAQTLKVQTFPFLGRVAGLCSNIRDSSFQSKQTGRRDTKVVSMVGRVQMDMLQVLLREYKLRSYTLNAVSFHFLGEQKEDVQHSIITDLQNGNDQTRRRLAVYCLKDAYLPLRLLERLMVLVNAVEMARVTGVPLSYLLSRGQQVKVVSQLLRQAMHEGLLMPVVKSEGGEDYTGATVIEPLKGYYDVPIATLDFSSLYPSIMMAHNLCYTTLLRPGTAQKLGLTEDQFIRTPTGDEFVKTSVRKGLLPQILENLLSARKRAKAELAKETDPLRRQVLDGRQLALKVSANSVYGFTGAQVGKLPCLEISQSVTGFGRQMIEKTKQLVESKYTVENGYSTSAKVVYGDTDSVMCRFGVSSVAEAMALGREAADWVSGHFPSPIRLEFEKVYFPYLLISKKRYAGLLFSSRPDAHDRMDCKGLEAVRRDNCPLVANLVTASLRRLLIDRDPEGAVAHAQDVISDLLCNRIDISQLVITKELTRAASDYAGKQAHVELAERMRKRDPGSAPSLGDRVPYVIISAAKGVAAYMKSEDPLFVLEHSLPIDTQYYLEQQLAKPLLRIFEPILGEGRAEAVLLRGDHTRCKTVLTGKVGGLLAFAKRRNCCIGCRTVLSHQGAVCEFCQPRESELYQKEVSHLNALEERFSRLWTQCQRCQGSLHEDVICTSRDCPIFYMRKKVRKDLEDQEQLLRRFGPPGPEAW
# Chain of UniProt O15530 (O15530 whole entry, looked up): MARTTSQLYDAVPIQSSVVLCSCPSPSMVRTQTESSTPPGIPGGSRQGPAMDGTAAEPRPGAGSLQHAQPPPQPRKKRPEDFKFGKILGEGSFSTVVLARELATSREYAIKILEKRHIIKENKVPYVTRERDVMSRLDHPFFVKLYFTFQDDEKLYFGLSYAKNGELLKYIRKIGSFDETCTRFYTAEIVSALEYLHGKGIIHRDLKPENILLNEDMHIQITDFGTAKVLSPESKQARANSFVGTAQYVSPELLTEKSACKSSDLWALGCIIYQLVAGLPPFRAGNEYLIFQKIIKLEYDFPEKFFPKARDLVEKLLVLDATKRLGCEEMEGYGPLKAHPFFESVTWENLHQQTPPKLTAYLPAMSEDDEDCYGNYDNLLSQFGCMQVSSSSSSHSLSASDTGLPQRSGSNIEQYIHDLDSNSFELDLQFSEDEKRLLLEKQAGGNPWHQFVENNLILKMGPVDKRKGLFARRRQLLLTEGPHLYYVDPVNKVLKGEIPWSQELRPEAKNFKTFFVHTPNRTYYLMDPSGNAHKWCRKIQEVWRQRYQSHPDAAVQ
# Chain of UniProt P49643 (P49643 whole entry, looked up): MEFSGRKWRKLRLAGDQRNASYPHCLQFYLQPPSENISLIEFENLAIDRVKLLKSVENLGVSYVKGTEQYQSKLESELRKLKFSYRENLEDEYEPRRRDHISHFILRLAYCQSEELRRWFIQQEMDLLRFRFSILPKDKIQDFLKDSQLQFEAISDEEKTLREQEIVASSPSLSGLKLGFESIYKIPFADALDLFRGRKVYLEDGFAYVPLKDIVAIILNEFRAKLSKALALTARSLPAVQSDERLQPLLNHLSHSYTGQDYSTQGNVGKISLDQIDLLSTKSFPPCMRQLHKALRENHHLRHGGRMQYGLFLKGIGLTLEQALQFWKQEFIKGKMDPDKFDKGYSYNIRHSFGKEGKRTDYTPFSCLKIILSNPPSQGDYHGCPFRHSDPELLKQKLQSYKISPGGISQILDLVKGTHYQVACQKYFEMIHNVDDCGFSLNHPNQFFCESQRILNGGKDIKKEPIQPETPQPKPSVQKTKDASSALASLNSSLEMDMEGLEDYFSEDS
# Chain of UniProt P53350 (P53350 whole entry, looked up): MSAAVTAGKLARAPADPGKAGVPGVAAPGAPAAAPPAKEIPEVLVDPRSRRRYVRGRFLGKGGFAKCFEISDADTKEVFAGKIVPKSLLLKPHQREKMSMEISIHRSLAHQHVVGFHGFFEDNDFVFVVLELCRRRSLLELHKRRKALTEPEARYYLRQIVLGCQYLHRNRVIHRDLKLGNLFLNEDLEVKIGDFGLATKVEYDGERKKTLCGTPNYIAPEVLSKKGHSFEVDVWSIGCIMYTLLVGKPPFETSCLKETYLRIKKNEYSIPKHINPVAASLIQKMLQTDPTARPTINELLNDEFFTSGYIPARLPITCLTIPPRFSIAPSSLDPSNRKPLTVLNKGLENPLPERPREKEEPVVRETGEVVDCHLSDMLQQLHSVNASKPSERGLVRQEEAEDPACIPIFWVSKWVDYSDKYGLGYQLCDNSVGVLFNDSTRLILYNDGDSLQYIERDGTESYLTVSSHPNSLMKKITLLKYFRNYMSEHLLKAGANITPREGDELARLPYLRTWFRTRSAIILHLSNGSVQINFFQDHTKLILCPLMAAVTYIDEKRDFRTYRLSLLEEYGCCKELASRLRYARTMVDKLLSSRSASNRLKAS
# Chain of UniProt Q9NXJ5 (Q9NXJ5 whole entry, looked up): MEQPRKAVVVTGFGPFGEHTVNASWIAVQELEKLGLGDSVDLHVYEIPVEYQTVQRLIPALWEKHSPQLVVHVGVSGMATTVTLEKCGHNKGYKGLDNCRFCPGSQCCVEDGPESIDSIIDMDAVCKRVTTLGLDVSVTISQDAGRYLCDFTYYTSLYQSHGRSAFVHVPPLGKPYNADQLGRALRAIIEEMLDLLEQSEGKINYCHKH
# Chain of UniProt P28328 (P28328 whole entry, looked up): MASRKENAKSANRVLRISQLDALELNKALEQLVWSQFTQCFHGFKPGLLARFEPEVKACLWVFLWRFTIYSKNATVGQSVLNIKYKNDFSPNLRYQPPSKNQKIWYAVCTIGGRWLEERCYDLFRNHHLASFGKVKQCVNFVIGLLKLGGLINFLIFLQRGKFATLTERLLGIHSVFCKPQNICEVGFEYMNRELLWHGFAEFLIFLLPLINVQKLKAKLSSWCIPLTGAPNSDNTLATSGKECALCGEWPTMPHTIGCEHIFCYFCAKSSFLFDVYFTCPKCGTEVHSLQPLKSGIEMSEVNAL
# Chain of UniProt P50336 (P50336 whole entry, looked up): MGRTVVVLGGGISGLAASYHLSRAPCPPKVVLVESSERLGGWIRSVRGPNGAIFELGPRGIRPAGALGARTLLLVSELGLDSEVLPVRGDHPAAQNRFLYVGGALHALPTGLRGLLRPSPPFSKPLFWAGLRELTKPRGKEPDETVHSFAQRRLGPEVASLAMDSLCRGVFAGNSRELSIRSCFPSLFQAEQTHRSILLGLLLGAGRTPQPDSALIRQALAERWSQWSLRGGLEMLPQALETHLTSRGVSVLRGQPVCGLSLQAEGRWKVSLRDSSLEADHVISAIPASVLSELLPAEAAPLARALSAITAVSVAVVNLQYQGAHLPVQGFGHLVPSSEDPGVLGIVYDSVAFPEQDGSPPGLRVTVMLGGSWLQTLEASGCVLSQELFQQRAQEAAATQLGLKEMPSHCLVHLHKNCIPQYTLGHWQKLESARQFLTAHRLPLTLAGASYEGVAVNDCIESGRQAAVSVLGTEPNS
# Chain of UniProt Q15004 (Q15004 whole entry, looked up): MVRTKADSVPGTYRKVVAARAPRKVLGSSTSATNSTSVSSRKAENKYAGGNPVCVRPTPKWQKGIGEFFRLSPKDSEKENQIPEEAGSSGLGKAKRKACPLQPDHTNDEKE
# Chain of UniProt Q9ULR3 (Q9ULR3 whole entry, looked up): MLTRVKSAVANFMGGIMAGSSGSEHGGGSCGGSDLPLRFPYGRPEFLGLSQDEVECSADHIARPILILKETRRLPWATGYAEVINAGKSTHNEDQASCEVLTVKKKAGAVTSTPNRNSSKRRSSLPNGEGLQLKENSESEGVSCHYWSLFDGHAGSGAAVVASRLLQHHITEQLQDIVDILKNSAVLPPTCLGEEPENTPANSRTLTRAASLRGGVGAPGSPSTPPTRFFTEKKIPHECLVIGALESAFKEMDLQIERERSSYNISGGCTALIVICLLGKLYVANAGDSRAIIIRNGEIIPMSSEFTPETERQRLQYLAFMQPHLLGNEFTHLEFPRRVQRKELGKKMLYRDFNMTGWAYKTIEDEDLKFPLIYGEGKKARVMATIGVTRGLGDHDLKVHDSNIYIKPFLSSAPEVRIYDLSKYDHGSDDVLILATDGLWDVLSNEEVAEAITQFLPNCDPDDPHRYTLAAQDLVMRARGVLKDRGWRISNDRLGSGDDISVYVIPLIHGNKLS
Target,log2 fold change (alvocidib),log2 fold change (Tubastatin A),log2 fold change [1],log2 fold change (defactinib),log2 fold change [2],log2 fold change (encorafenib),log2 fold change [3],log2 fold change (alisertib),log2 fold change [4],log2 fold change (gefitinib),log2 fold change (lapatinib),log2 fold change (pictilisib),log2 fold change (crizotinib),log2 fold change [5],log2 fold change (duvelisib),log2 fold change (gandotinib),log2 fold change (tozasertib),log2 fold change (doramapimod),log2 fold change (bafetinib),log2 fold change [6]
PGPEP1 (UniProt Q9NXJ5),0.05,-0.182,0.012,-0.032,-0.055,0.02,0.057,-0.045,0.01,-0.06,0.023,-0.013,0.011,-0.025,0.057,-0.029,0.03,0.045,-0.013,-0.019
PI4K2B (UniProt Q8TCG2),-0.263,0.12,-0.04,-0.081,-0.057,0.041,-0.005,-0.068,-0.011,0.107,0.009,0.039,-0.203,0.134,0.143,0.041,0.019,-0.026,-0.017,0.003
PDPK1 (UniProt O15530),0.009,-0.121,0.107,0.21,0.501 (active),-0.019,0.109,0.153,0.15,0.016,-0.04,-0.051,0.03,0.262,-0.039,0.092,-0.029,-0.012,-0.021,-0.211
PPM1H (UniProt Q9ULR3),-0.046,0.071,0.006,-0.03,0.078,-0.008,-0.028,,0.05,,0.013,0.016,0.021,-0.043,0,0.157,0.021,0.093,-0.079,0.038
PDCD6IP (UniProt Q8WUM4),0.05,0,-0.002,-0.021,-0.042,-0.1,0.143,-0.039,0.013,-0.001,-0.006,-0.032,-0.103,-0.106,0.004,-0.012,0.033,0.034,-0.053,0.012
PPOX (UniProt P50336),-0.004,-0.124,0.257,-0.03,0.107,-0.017,0.076,0.005,-0.035,-0.043,0.379 (active),0.111,-0.068,-0.075,0.04,0.581 (active),0.003,0.206,-0.028,0.11
PCLAF (UniProt Q15004),-0.005,0.041,0.017,0.014,0.056,0.005,-0.077,-0.097,,0.001,,0.015,0.024,-0.079,0.037,0.108,-0.029,0.009,-0.01,0.05
PMS1 (UniProt P54277),-0.038,-0.046,-0.008,0,-0.039,0.046,0.022,-0.01,,0.049,,-0.028,-0.004,0.018,0.018,-0.063,-0.053,-0.03,-0.064,-0.013
PRIM2 (UniProt P49643),-0.008,-0.138,0.033,-0.01,0.009,-0.002,0.035,-0.017,-0.009,0.01,0.045,-0.025,-0.017,0.007,-0.002,-0.056,-0.04,0.028,-0.1,0.004
PRKCB isoform 2 (UniProt P05771),-0.004,0.054,-0.029,-0.019,0.03,0.057,-0.203,0.039,0.148,0.008,-0.001,0.003,0.036,-0.012,0.033,-0.122,0.035,0.009,-0.01,0.021
PLK1 (UniProt P53350),0.059,-0.108,-0.347 (active),-0.268,0.006,0.097,-0.034,-0.003,-0.023,0.003,-0.024,0.013,-0.179,0.168,0.043,-0.088,0.003,0.03,-0.019,-0.055
PPP2R5C isoform 4 (UniProt Q13362),0.059,-0.014,-0.022,-0.01,-0.08,-0.03,-0.047,-0.036,0.009,-0.007,-0.05,0,0.015,-0.051,0.213,-0.034,0.025,-0.11,-0.077,0.055
POLD1 (UniProt P28340),0.012,-0.075,0.035,0.027,0.011,0.008,0.074,0.007,0.007,-0.036,-0.014,-0.021,-0.022,0.013,-0.019,-0.061,0.003,0.02,-0.022,0.017
PEX2 (UniProt P28328),-0.041,-0.104,0.172,0.181,0.118,,,0.115,0.116,-0.372,-0.081,0.035,-0.041,-0.04,-0.031,0.096,,-0.151,-0.218,0.149
PHKA2 (UniProt P46019),0.064,-0.084,0.265 (active),-0.027,0.032,-0.008,0.018,-0.008,0.06,-0.03,-0.085,-0.042,0.048,0.022,-0.01,-0.035,-0.015,0.013,-0.109,-0.012
PRPF38A (UniProt Q8NAV1),-0.178,-0.068,-0.147,0.013,-0.004,0.115,-0.009,-0.044,0.013,-0.017,-0.001,0.039,-0.248,-0.399 (active),0.03,0.024,-0.034,0.012,-0.055,0.121
